# Only some compounds are listed: those with a hit (about 6.1% of all), similar ones and a draw of the others.
# D1 agonist – activates the human D1 dopamine receptor. P21728. HEK293 T-REx D1 cells, calcium flux, agonist mode. activation, % at 2 µM. actives 1% (n = 360,000); in the data active = activation above about 30%; also: 0% is about no effect
# Target sequence (P21728 whole entry, looked up): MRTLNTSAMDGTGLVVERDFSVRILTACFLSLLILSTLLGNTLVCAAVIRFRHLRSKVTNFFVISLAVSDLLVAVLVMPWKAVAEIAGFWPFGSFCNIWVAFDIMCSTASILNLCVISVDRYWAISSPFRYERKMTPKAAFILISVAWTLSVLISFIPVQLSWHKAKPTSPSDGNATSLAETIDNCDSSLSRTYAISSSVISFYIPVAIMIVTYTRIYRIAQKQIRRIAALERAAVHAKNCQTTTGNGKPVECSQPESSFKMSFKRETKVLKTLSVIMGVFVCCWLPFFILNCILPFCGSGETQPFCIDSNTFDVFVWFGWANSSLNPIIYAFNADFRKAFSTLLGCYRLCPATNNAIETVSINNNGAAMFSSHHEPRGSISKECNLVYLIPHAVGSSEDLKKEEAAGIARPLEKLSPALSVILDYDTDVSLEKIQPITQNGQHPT
#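 Inducible HEK293 T-REx D1 cells, force-coupled to calcium signalling, were plated at 4000 cells/well with tetracycline and held overnight at 30 C. After no-wash calcium dye loading, compound-evoked calcium rise over 180 s flagged agonists.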
# D3 antag – blocks the human D3 dopamine receptor; P35462; D3R cells, DiscoveRx beta-arrestin luminescence, antagonist mode; stronger effect = lower value; max response, negative = inhibition, %; actives 2.5% (n = 360,000); AID 652054; in the data active = max response below about -50%; inconclusive = no clear call, values can overlap the other calls; also: % is scaled to controls: 0 for no effect and ±100 for the full control effect
#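 Cells expressing the human receptor were seeded at 1500 cells/well, incubated overnight at 37 degrees C in 5% CO2, then exposed to library compounds with dopamine controls for 90 minutes at 37 degrees C before luminescent detection.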
# D1 PAM – human D1 dopamine receptor positive modulation; HEK293 TREx D1 cells, calcium flux, dopamine EC20 potentiation; actives 0.036% (n = 360,000); potentiation, % at 10 µM; P21728; in the data active = potentiation above about 30%; also: 0% is about no effect
# D1 antagonist – human D1 dopamine receptor antagonism | activity change, negative = inhibition, % at 10 µM | P21728 | AID 504652 | HEK293 TREx D1 cells, calcium flux, dopamine EC80; stronger effect = lower value | actives 3.2% (n = 360,000); in the data active = activity change below about -30%; also: % is scaled to controls: 0 for no effect and ±100 for the full control effect
#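 Compound effects on dopamine-evoked calcium signalling were measured in tetracycline-induced HEK293 Trex D1 cells. Dopamine at EC80 followed a 180 s compound pre-read, and fluorescence was tracked kinetically for 180 s more.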
# D3 ag – agonists of human D3 dopamine receptor. P35462. D3R DiscoveRx beta-arrestin cells, luminescence, 90 min. max activation, %. actives 0.58% (n = 410,000). AID 652048; in the data active = max activation above about 30%; also: 0% is about no effect
#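 Agonist mode: compounds and dopamine controls were applied to plated cells for 90 min at 37 degrees C after an overnight attachment at 1500 cells/well. Luminescent read-out followed 30 - 60 minutes at room temperature with DiscoveRx detection reagent.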
# An asterisk follows results filed as active; ? = inconclusive; / = no result given; ! = not confirmed by another sample.
SMILES,D1 agonist,D3 antag,D1 PAM,D1 antagonist,D3 ag
COc1ccc(CNC(=O)c2ccc3c(c2)N(C)CCS3)cc1,0,?,-7,-24,-16
CCN1\C(=C/C=C/C=C/c2sc3ccccc3[n+]2CC)Sc2ccccc21,/,/,/,/,-20
O=C(C1CCC(Cn2c(=O)c3sccc3n(Cc3ccccc3)c2=O)CC1)N1CCOCC1 (stereo not given),1,/,-2,3,-8
O=C(COc1ccccc1[N+](=O)[O-])N1CCC(c2nc3ccccc3o2)CC1,-2,/,0,-4,2
CCOc1ccc(C(=O)Nc2cccc3ncccc23)cc1Cl,5,-16,-7,-30*,-5
CC(C)(C)Nc1nc(NN)nc(NC(C)(C)C)n1,0,-80*,0,-10,-15
NC(=O)CSc1ccc(S(=O)(=O)N2CCCCC2)cn1,41*,-20,/,7,-1
Cc1onc(-c2ccccc2Cl)c1C(=O)NCc1cccnc1,-3,12,3,13,-3
Cc1ccc(S(=O)(=O)N(C)C)cc1NC(=O)C1CCN(C(=O)Nc2ccccc2)CC1,2,-1,-6,-34*,-9
CC(=O)N1CCCc2cc(S(=O)(=O)N(C)CC(=O)Nc3ccc(C(C)C)cc3)ccc21,7,/,-4,-11,10
CCOC(=O)CSC1=NC(=O)/C(=C/c2ccc(OC)cc2)S1,6,-12,-8,-37*,-3
COc1cc(C(=O)NCc2ccccc2)ccc1OC(F)F,3,43,6,-17,-6
CC/C(Cc1ccccc1)=N/NC(=O)CNC(=O)c1ccc(Cl)cc1Cl,-1,-9,-8,-9,-4
COC(=O)c1c(NC(=O)CCCOc2ccc(C(C)(C)C)cc2)sc2c1C(C(=O)OC)CC2 (stereo not given),10,/,-3,9,14
CCc1nc2c(OCC(N)=O)cccn2c1N(C)C(=O)C(C)C,/,-15,/,/,-5
Oc1c(C=C2N=c3ccccc3=N2)sc(=S)n1C1CCCC1,5,7,8,-71*,-5
CC1=NN(C(N)=S)C(=O)C1N=Nc1ccc(O)cc1 (stereo not given),3,-66*,-1,-7,16
COc1ccc(OC)c(CNC(=O)C2CCCN(c3ncnc4c3nc3n4CCCCC3)C2)c1 (stereo not given),1,17,-1,-33*,15
COc1cc(S(=O)(=O)N2CCC(O)(c3cccc(C(F)(F)F)c3)CC2)ccc1-n1cnnn1,10,-82*,-5,-1,2
CCCN(C(=O)CSc1ccccc1C(=O)O)C1CCS(=O)(=O)C1 (stereo not given),/,-15,/,/,0
O=C(COC(=O)c1cc(=O)[nH]c2ccccc12)NCc1ccccc1,/,-1,/,/,-3
CCOc1ccc(CN2CCN(Cc3cnc(-c4ccccc4)s3)CC2CCO)cc1 (stereo not given),61*,-16,-3,-10,-3
CCOC(=O)c1c(C)[nH]c(C(=O)N/N=C/c2cccc(OC)c2)c1C,4,10,-7,-21,-3
CCN1CCN(S(=O)(=O)c2ccc(Cl)c(C(=O)Nc3ccccc3N3CCOCC3)c2)CC1,2,5,-4,-3,-1
CC(=NNc1nc2ccccc2s1)c1ccncn1,/,-57*,/,/,-9
SMILES,D1 agonist,D3 antag,D1 PAM,D1 antagonist,D3 ag
Nc1ncnc2c1ncn2[C@@H]1O[C@H](COP(=O)(O)OP(=O)(O)OP(=O)(O)O)[C@@H](O)[C@H]1O,291*,-8,18,42,8
O=C(CSc1n[nH]c(-c2cccs2)n1)N1CCN(S(=O)(=O)c2ccc3ccccc3c2)CC1,3,-70*,-5,-8,-2
Cc1ccc(CN(C(=O)COc2c(C)cccc2C)C2CCS(=O)(=O)C2)o1 (stereo not given),-2,/,2,-43*,-10
Clc1ccc(Cl)c(-c2ccc(/C=N/c3ncn[nH]3)o2)c1,1,12,-2,3,32*
CCC(C(=O)NC1CCCC1)N(C(=O)Cn1nnc(-c2ccc(OC)c(OC)c2)n1)c1cccc(O)c1 (stereo not given),-1,3,-6,-4,3
Cc1ccccc1CC1(CO)CCCN(Cc2nc(-c3cccs3)oc2C)C1 (stereo not given),1,-104*,-5,11,-2
Cc1nc2ccc(S(=O)(=O)N3CCN(S(=O)(=O)c4c(F)cccc4F)CC3)cc2s1,4,/,28,-8,/
CC1(C(=O)NCc2ccccc2)CSCC(=O)N1Cc1ccco1 (stereo not given),/,-6,/,/,4
CCC[C@@H]1C[C@@H](C(=O)N[C@@H]([C@H]2O[C@H](SC)[C@H](OP(=O)(O)O)[C@@H](O)[C@H]2O)[C@H](C)Cl)N(C)C1,/,/,/,/,-1
Cc1ccc(C(=O)N2CCCC(C(=O)c3ccc(Oc4ccccc4)cc3)C2)cn1 (stereo not given),4,1,-4,-1,3
CCC1(C)Cc2c(C#N)c(N)sc(=S)c2CO1 (stereo not given),10,-85*,-3,6,-6
CC(C)c1csc(CN2CCC(N3CCC(C(=O)NCC4CCCO4)CC3)CC2)n1 (stereo not given),4,4,0,5,3
CC1Cc2ccccc2N1C(=O)Cn1nnc(-c2ccccc2NC(=O)C2CCC2)n1 (stereo not given),0,-98*,-4,-21,9
Cc1ccc2[nH]c3c(=O)n(CC(=O)N4CCN(c5ccccc5F)CC4)ncc3c2c1,1,/,-8,8,1
Cn1c(=O)c2cc(C(=O)NCCCN3CCN(c4cccc(Cl)c4)CC3)sc2c2ccccc21,0,/,-3,-45*,-31
O=C(NCCc1ccccc1)c1cc(S(=O)(=O)N2CCOCC2)ccc1F,-2,23,-1,/,2
COc1ccc(-n2cnc3cc(NS(=O)(=O)c4ccccc4)ccc32)cc1,1,-87*,-5,-2,5
Cc1c(NC(=O)OCCNC(=O)COc2ccc(Cl)cc2Cl)sc(=S)n1C,15,9,-9,-43*,2
Cc1ccc(Nc2cc(C)nn2-c2nc(C)cc(=O)[nH]2)cc1,-1,-67*,-1,6,0
CCOC(=O)Cn1c(C(=O)OCC)cc2sccc21,2,4,-6,-30*,-4
C=CCOc1ccc(CNc2nccs2)cc1OCC,-3,-54*,-3,-4,8
CCCCC(=O)OCC(=O)[C@H]1[C@H](C)C[C@H]2[C@@H]3C[C@H](F)C4=CC(=O)C=C[C@]4(C)[C@@]3(F)[C@@H](O)C[C@@]21C,/,/,/,/,9
CCCCN(C=O)c1c(CC)nc2c(OCCOc3ccc(F)cc3)cccn12,/,1,/,/,10
Cc1nnc(SCC(=O)NNC(=O)COc2ccc(Cl)cc2)n1C,1,-6,-6,5,10
CN(C)S(=O)(=O)c1ccc(NC(=O)COC(=O)C2COc3ccccc3O2)cc1 (stereo not given),1,-23,-4,-94*,11
CC1CCN(S(=O)(=O)c2ccc3c(c2)N(C)C(=O)CC(=O)N3C)CC1,0,-19,-4,-37*!,-6
COc1ccc(NC(=O)Nc2cc(C)cc(C)c2)cn1,4,5,-2,-2,5
CCC(Sc1nncn2c1cc1occc12)C(=O)Nc1ccc(C)c(Cl)c1 (stereo not given),1,/,5,11,-5

# Source: PubChem BioAssay
